Experimental data: PubChem BioAssay
The source made the active and inactive calls. The rule behind the calls is not given here.

Target: Pantothenate synthetase (Mycobacterium tuberculosis (strain ATCC 25618 / H37Rv)) (UniProt P9WIL5)
Experiment: Coupled enzyme confirmation of inhibitors against recombinant Mtb PanC (AID 375);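 note: 0% = full reaction with vehicle and 100% = no enzyme background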
Conditions: coupled enzyme assay; at 10 µM, hits give high values

Chain of Pantothenate synthetase (Mycobacterium tuberculosis (strain ATCC 25618 / H37Rv)) (P9WIL5 whole entry, looked up): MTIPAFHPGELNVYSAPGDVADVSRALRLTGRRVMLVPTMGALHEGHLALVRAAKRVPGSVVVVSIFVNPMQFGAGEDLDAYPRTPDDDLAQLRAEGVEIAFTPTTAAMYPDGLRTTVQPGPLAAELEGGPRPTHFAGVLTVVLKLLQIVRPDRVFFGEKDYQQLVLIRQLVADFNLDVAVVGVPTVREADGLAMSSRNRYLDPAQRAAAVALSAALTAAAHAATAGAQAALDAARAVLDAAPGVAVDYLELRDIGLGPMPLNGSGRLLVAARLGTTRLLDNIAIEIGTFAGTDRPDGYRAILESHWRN

| SMILES | inhibition |
| --- | --- |
| Cn1c(C(=O)NCC2CCCO2)cc2c(=O)n(C)c3ccccc3c21 (stereo not given) | 0% (inactive) |
| CN(C)c1nc(Nc2ccc(Cl)cc2)nc(OCC#N)n1 | 6% (inactive) |
| CC(=O)N(C(C)=O)c1ncc2c([nH]c3ccccc32)c1C#N | 0% (inactive) |
| Cc1cc(C)cc(N2C(=O)C3C4C=CC(C4)C3C2=O)c1 (stereo not given) | 0% (inactive) |
| Cc1nc(C)c(C(=O)Nc2ccc(Oc3ccccc3)cc2)o1 | 0% (inactive) |
| Cc1ccc(S(=O)(=O)N2CCCC2C(=O)OCc2nc3ccccc3s2)cc1 (stereo not given) | 0% (inactive) |
| CCn1cc(C(=O)NCc2ccccc2OC)c(=O)c2cc(S(=O)(=O)N(C)C)ccc21 | 0% (inactive) |
| O=C(Nc1sc2c(c1C(=O)NCc1ccco1)CCCC2)c1ccc2c(c1)OCO2 | 1% (inactive) |
| NC(=O)CSc1cn(CCNC(=O)c2cccs2)c2ccccc12 | 0% (inactive) |
| CCOC(=O)C1CCN(C(=O)Nc2ccc3nc(C)c(C)nc3c2)CC1 | 0% (inactive) |
| Cn1c(C(=O)N2CCCC(C(=O)NCCCc3ccccc3)C2)cc2sccc21 (stereo not given) | 0% (inactive) |
| O=C(CCn1c(=O)c2ccccc2n(CC(=O)NCCC2=CCCCC2)c1=O)NCc1ccco1 | 4% (inactive) |
| CCOc1ccc(CCN2C(=O)C3C4C=CC(C4)C3C2=O)cc1OCC (stereo not given) | 3% (inactive) |
| Cc1ccc(C)n1-c1ccc(N2CCOCC2)cc1 | 0% (inactive) |
| NS(=O)(=O)c1cc2c(cc1C(F)(F)F)NC(Cc1ccccc1)NS2(=O)=O (stereo not given) | 0% (inactive) |
| CCNS(=O)(=O)c1ccc(S(=O)(=O)N(Cc2ccccn2)C2CCCCC2)cc1 | 1% (inactive) |
| COCCn1nnnc1C(c1cccs1)N1CCN(c2cc(C)ccc2C)CC1 (stereo not given) | 0% (inactive) |
| CCOc1ccccc1NC(=O)CN(c1ccc(C)cc1)S(=O)(=O)c1c(C)noc1C | 9% (inactive) |
| CCNC(=O)N1c2ccc(OCC)cc2C(C)=CC1(C)C | 0% (inactive) |
| CC1CCN(S(=O)(=O)c2ccc3[nH]cc(C(=O)NCCN4CCOCC4)c(=O)c3c2)CC1 | 0% (inactive) |

| SMILES | inhibition |
| --- | --- |
| COCCNC(=O)C(C)OC(=O)c1nsc(Cl)c1Cl (stereo not given) | 0% (inactive) |
| COc1ccc(CC(=O)OCc2nnc(C3COc4ccccc4O3)o2)cc1OC (stereo not given) | 0% (inactive) |
| COc1ccc(-n2c(Cc3cccn3C)nnc2SCC(=O)Nc2cccc(OC)c2)cc1 | 2% (inactive) |
| COc1ccccc1N1CC(C(=O)Nc2cccc(C(=O)O)c2)CC1=O (stereo not given) | 0% (inactive) |
| CC(=O)N1CCc2cc(S(=O)(=O)CCC(=O)N3CCN(c4ccccn4)CC3)ccc21 | 11% (inactive) |
| Cc1ccc(-c2noc(C3CCCN(C(=O)c4ccc(F)cc4F)C3)n2)cc1 (stereo not given) | 0% (inactive) |
| CC(C)(C)c1ccc(OCC(=O)O)cc1 | 1% (inactive) |
| CCN(CC)CCNC(=O)c1ccc(CS(=O)(=O)c2ccc(Br)cc2)o1 | 0% (inactive) |
| Cc1ccccc1OCCN1C(=O)NC2(CCc3ccccc32)C1=O (stereo not given) | 8% (inactive) |
| CCN1CCN(Cc2ccc(NC(=O)Nc3ccc(SC)cc3)cc2)CC1 | 2% (inactive) |
| CCn1cc(C(=O)NCCN(C)CCc2ccccc2)c(=O)c2cc(S(=O)(=O)N(C)C)ccc21 | 4% (inactive) |
| CCOC(=O)N1CCN(S(=O)(=O)c2cc(Cl)ccc2Cl)CC1 | 3% (inactive) |
| C#CC(CO)N(CCN(Cc1ccccc1)C(C#C)CO)Cc1ccccc1 (stereo not given) | 9% (inactive) |
| CCNc1nc(NCC)n2c(SCc3nc4ccccc4c(=O)[nH]3)nnc2n1 | 1% (inactive) |
| N#Cc1ccccc1Cn1c(=O)n(Cc2ccc(C(=O)NCc3ccco3)cc2)c(=O)c2ccccc21 | 0% (inactive) |
| CN(CCO)CC(O)Cn1cnc2c1c(=O)n(C)c(=O)n2C (stereo not given) (tested in a mixture with another compound) | 0% (inactive) |
| O=P(CCNCc1ccco1)(c1ccccc1)c1ccccc1 | 0% (inactive) |
| Cc1cc(=O)n(CCO)c(O)c1C#N | 0% (inactive) |
| COc1ccc(CCNC(=O)C2CCN(Cc3nc(-c4cccc(Cl)c4)oc3C)CC2)cc1OC | 0% (inactive) |
| O=C(c1ccc2nc(N3CCOCC3)sc2c1)N1CCCC1 | 13% (inactive) |
